Measured values taken from PubChem BioAssay (Tox21).
Activity calls are given as the source filed them. Calls follow the shape of the dose curve; as a rule, active = well fitted curve in the direction sought with a large enough effect in the repeat runs; inconclusive = weak or mixed curves; inactive = flat fitted curve, though single readings scatter.

test: qHTS assay to test for compound auto fluorescence at 590 nm (red) in HEK293 cell free culture (AID 720683); conditions: cell-free medium autofluorescence, Ex540/Em590 red; series mostly up to 91.3 µM
From the text: U.S. Tox21 Program National Center for Advancing Translational Sciences [NCATS] NIH Chemical Genomics Center [NCGC] U.S. Environmental Protection Agency [EPA] National Institutes of Environmental Health Sciences [NIEHS] National Toxicology Program [NTP] U.S. Food and Drug Administration [FDA] Tox21 Assay Overview: Compound auto fluorescence often interferes with screening of the compound library against various biological targets and signaling pathways. Some of these compounds may have fluorophoric properties. Such properties may interfere with the assay outputs resulting in false positives and/or negatives. To decrease such complications and ensure the compound activities are relevant in terms of biological response, the Tox21 10K compound library was screened for auto fluorescence. From the fluorophores used as reporter signals in our screening assays, the auto fluorescence equivalencies of compounds against three fluorophores have been evaluated: Triamterene, Fluorescein and Rose Bengal sodium for blue, green and red fluorescence, respectively. The fluorescence intensities were measured using Excitation/Emission wavelengths at 405/460nm, 485/535nm and 540/590nm for blue, green and red labels, respectively. This assay includes the red fluorescence data.
Tox21 Assay Protocol Summary: 5 uL of culture medium (DMEM containing 10% FBS) per well was dispensed into black wall/clear bottom 1536-well plates using a Multidrop Combi Dispenser (ThermoFisher Scientific, Waltham, MA). After 23 nL compound or DMSO vehicle was transferred into assay plate by a pintool work station (Kalypsys, San Diego, CA), fluorescence intensities in the assay plates were measured by an Envision (PerkinElmer, Shelton, CT) plate reader using three labels for measuring blue, green and red fluorescence at […] 460, 535 and 590nm respectively.

| Structure (SMILES) | outcome |
| --- | --- |
| CCCCSP(=O)(SCCCC)SCCCC | inactive |
| CCCCCCCC[N+](C)(CCCCCCCC)CCCCCCCC | inactive |
| CCCCOCCOC(C)=O | inactive |
| CC(C)(O)C#N | inactive |
| Nc1ccc([N+](=O)[O-])cc1N | inactive |
| N#Cc1cccnc1 | inactive |
| COP(=O)(NC(C)=O)SC (stereo not given) | inactive |
| CC1(C)C(C(=O)OC(C#N)c2cccc(Oc3ccccc3)c2)C1(C)C (stereo not given) | inactive |
| COC(=O)Nc1nc2ccccc2[nH]1 | inactive |
| CCOP(=S)(OCC)SCSC(C)(C)C | inactive |
| CC(C)Nc1ccc(Nc2ccccc2)cc1 | inactive |
| Clc1ccccc1-c1nnc(-c2ccccc2Cl)nn1 | inactive |
| CCC/C=N/O | inactive |
| C[N+](C)(C)CC(=O)O | inactive |
| CCCCCCCCCc1ccc(O)cc1 | inactive |
| CCNc1nc(Cl)nc(NC(C)(C)C#N)n1 | inactive |
| CS(=O)(=O)NC(=O)c1cc(Oc2ccc(C(F)(F)F)cc2Cl)ccc1[N+](=O)[O-] | inactive |
| O=C1C(Cl)=C(Cl)C(=O)c2ccccc21 | inactive |
| CC[n+]1c(-c2ccccc2)c2cc(N)ccc2c2ccc(N)cc21 | inactive |
| c1ccc2c(c1)Nc1ccccc1S2 | inactive |

| Structure (SMILES) | outcome |
| --- | --- |
| Cn1c(-c2ccccc2)cc(-c2ccccc2)[n+]1C | inactive |
| [Cl-].[Cl-].[Cl-].[Fe+3] | inactive |
| CC(C)=CC1C(C(=O)OCN2C(=O)C3=C(CCCC3)C2=O)C1(C)C (stereo not given) | inactive |
| ClC(Cl)(Cl)Br | inactive |
| C[N+](C)(C)C | inactive |
| Oc1ccc(Cl)cc1Cl | inactive |
| CN(C)c1nc(=O)n(C2CCCCC2)c(=O)n1C | inactive |
| CNC(=O)Oc1cccc2c1OC(C)(C)C2 | inactive |
| OC(c1ccc(Cl)cc1)(c1cncnc1)c1ccccc1Cl (stereo not given) | inactive |
| CCOP(=O)(OCC)OCC | inactive |
| CCNCC | inactive |
| NC(=O)CN1CCCC1=O | inactive |
| N#CC(c1ccccc1)c1ccccc1 | inactive |
| CC(C)(c1ccccc1)c1ccc(O)cc1 | inactive |
| O=P(OCCCl)(OCCCl)OCCCl | inactive |
| ClC(Cl)(Cl)c1ccccc1 | inactive |
| O=NN(c1ccccc1)c1ccccc1 | inactive |
| CC(C)(O)C(=O)Nc1ccc([N+](=O)[O-])c(C(F)(F)F)c1 | inactive |
| CC(C)COC(=O)c1ccccc1C(=O)OCC(C)C | inactive |
| CN(C)c1ccccc1 | inactive |
